Results with a measured potency or affinity are listed apart. Unmarked numbers belong to inactive results. The source made the active and inactive calls. No rule for the calls is given here.
Assay: mammalian cell cytotoxicity, dose response, cytotoxicity control (AID 492950)
Details: cytotoxicity counter-screen; series mostly up to 40 µM; viability: at the top concentration

Row | SMILES | viability [%] | outcome
1 | Cn1c(O)c(C2=NN(C(=O)CCl)C(c3ccccc3)C2)c(=O)n(C)c1=O (stereo not given) | 90.6 | –
2 | O=C(Cc1cc(=O)[nH][nH]1)N/N=C/c1ccccc1[N+](=O)[O-] | 92.8 | –
3 | CC(/C=N/NC(=O)Cc1cc(=O)[nH][nH]1)=C\c1ccccc1 | 88.2 | –
4 | COc1ccc(/C=C2/C(=O)N(c3ccccc3)N=C2C)cc1OC | 98.5 | –
5 | COc1ccc(N(C(=O)COc2cccc(C)c2)S(=O)(=O)c2ccc(C)cc2)cc1 | 83.8 | –
6 | O=C(Cc1cc(=O)[nH][nH]1)N/N=C/c1cccc(Cl)c1Cl | – | inactive
7 | Cc1nn(C)c(C)c1C1C(C#N)=C(N)Oc2n[nH]c(C)c21 (stereo not given) | 91.1 | –
8 | Cc1ccc(C(=O)Oc2ccc([N+](=O)[O-])cc2)cc1S(=O)(=O)N1CCCCCC1 | 81.1 | –
9 | CCOC(=O)C/C(C)=N/NC(=O)COc1ccccc1C | 89.7 | –
10 | N#CC1=C(N)Oc2n[nH]c(-c3cccs3)c2C1c1ccccc1C(=O)O (stereo not given) | 93.2 | –
11 | CC(=O)N1CCC2(CC1)C(C#N)=C(N)Oc1n[nH]c(CSc3ccc(C)cc3)c12 | 97.3 | –
12 | Cc1cc(-c2[nH]nc3c2C(c2ccsc2)C(C#N)=C(N)O3)c(C)s1 (stereo not given) | 78.3 | –
13 | Cc1nc2ccccc2c2c1C(=O)N(C)C2=O | 104 | –
14 | O=C1CC(CSc2ccc(Cl)cc2)=NN1 | 96.4 | –
15 | CC(=O)N(C1CC(C)C(C#N)(C#N)C1(C#N)C#N)N(C)C (stereo not given) | 99.8 | –
16 | CCCc1[nH]nc2c1C(c1ccoc1)C(C#N)=C(N)O2 (stereo not given) | 86.2 | –
17 | Cc1ccc(-n2nnc3c(SCC(=O)NCC4CCCO4)ncnc32)cc1 (stereo not given) | 92.2 | –
18 | O=C(CSc1nnc(-c2ccccc2Cl)o1)Oc1ccc(Br)cc1 | 89.2 | –
19 | Cc1ccc(-c2[nH]nc3c2C(c2ccc(OC(=O)N4CCOCC4)cc2)C(C#N)=C(N)O3)cc1 (stereo not given) | 99.1 | –
20 | Cc1cc(-c2[nH]nc3c2C(c2ccc(Cl)cc2)C(C#N)=C(N)O3)c(C)s1 (stereo not given) | 91.7 | –
21 | Cc1ccc(-c2cc(=O)[nH][nH]2)c(C)c1 | 87.3 | –
22 | CSCCC1C(C#N)=C(N)Oc2n[nH]c(-c3cccs3)c21 (stereo not given) | 89.6 | –
23 | Cc1ccsc1/C=N/NC(=O)Cc1cc(=O)[nH][nH]1 | 90.7 | –
24 | CC1=NNC(=O)C1Cc1c(Cl)cccc1Cl (stereo not given) | 93.8 | –
25 | O=c1cc(-c2ccc(Br)cc2)[nH][nH]1 | 91.1 | –
26 | CCOc1ccccc1C1C(C#N)=C(N)Nc2onc(-c3ccccc3)c21 (stereo not given) | 75.6 | –
27 | COc1ccc(/C=C2/C(=O)N(c3ccccc3)N=C2C)c(OC)c1 | 90.2 | –
28 | O=c1cc(-c2ccc(Cl)c(Cl)c2)[nH][nH]1 | 95.7 | –
29 | O=C(Cc1cc(=O)[nH][nH]1)N/N=C/C(Cl)=C/c1ccccc1 | 99.4 | –
30 | N#CC1=C(N)Oc2n[nH]c(-c3cccs3)c2C1c1ccsc1 (stereo not given) | 100 | –

Reference: PubChem BioAssay AID492950 (Southern Research Specialized Biocontainment Screening …, 2010)
